Assay outcomes from PubChem.
In the library only some 1.1% were active in any assay of this set; here they are far more common.
NR5A2 inv ag: suppresses constitutive activity of human LRH-1; O00482; HEK293T StAR-luciferase reporter, LRH-1 transfected, 24 h; inhibition, % at 3.6 µM; 0.13% of 360,000 active; AID 602396;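 active = inhibition above the mean inhibition of all tested compounds plus 3 SD, cut at about 73% in these data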;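 also: 0% = DMSO wells and 100% = reporter-only cells lacking LRH-1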
Shn3 3UTR inh: Schnurri-3 reporter inhibition in Clone20 osteoblasts; AID 588674; inhibition, % at 12.5 µM; 0.52% of 360,000 active; Clone20 osteoblast Shn3 3'UTR firefly luciferase, 24 h;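 active = mean inhibition of at least 75% with every replicate also reaching 75%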;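 also: 0% = median of neutral control wells and 100% = pilot-screen positive control compound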
SRC3 inh: human NCOA3 inhibition; Q9Y6Q9; HEK293 GAL4-SRC3 luciferase reporter, luminescence; inhibition, % at 3.6 µM; 0.17% of 360,000 active;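 active = inhibition above a per-campaign cutoff, the mean of all compounds plus 3 SD, cut at about 60% in these data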;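 also: 0% = DMSO-treated cells and 100% = gossypol-treated cells at 36 µM; higher means less SRC3-driven luciferase light from the GAL4 reporter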
NCOA1 inh: human NCOA1 inhibition; Q15788; 0.12% of 360,000 active; HEK293 GAL4-SRC1 luciferase reporter, luminescence; inhibition, % at 3.6 µM;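 active = inhibition above the campaign mean plus 3 SD, with each screening campaign given its own cutoff, cut at about 60% in these data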;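 also: 0% = DMSO treated cells and 100% = gossypol at 36 µM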
SRC2 inh: inhibits human steroid receptor coactivator 2; inhibition, % at 9 µM; HEK293 GAL4-SRC2 luciferase reporter, luminescence; AID 651957; 0.17% of 370,000 active; Q15596;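 active = inhibition above the mean inhibition of all tested compounds plus 3 SD, set per campaign, cut at about 52% in these data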;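 also: 0% = DMSO treated cells and 100% = cells given Gossypol at 36 µM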
Gli-Sufu antag: Gli-Sufu pathway antagonism. Sufu-KO-LIGHT fibroblasts, Gli luciferase reporter luminescence. inhibition, % at 5 µM. 0.74% of 340,000 active. AID 588413;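 active = inhibition above about 55%, limit read from the data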;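 also: 0% = DMSO-treated cells and 100% = wells with medium but no cells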
* marks the source's active call; other numbers are inactive results; · = not tested or not shown.

SMILES	NR5A2 inv ag	Shn3 3UTR inh	SRC3 inh	NCOA1 inh	SRC2 inh	Gli-Sufu antag
Cc1cccc(C)c1-n1nnnc1C(c1cc2ccccc2o1)N1CCC(n2c(=O)[nH]c3ccccc32)CC1 (configuration not stated)	-14	96*	47	50	0	·
O=c1[nH]c2ccccc2n1C1CCN(Cc2ccc(-c3[nH]c4cc5ncnc5cc4nc3-c3ccccc3)cc2)CC1	42	·	·	·	14	·
COc1ccc(CNCCc2c(C)[nH]c3ccc(OC(F)(F)F)cc23)c(OC)c1	26	90*	7	7	21	57*
CCOC(=O)CC[C@@H]1CC[C@]2(CCCN(Cc3ccccn3)C2)O1	·	·	·	·	9	·
CCOC(=O)CC[C@@H]1CC[C@]2(CCCN(Cc3ccncc3)C2)O1	·	·	·	·	14	·
Cn1ncnc2c(=O)n(C)c(=O)nc1-2	100*	97*	91*	88*	·	94*
COc1cccc(C(c2nnnn2-c2ccc3c(c2)OCCO3)N2CCC(n3c(=O)[nH]c4ccccc43)CC2)c1OC (configuration not stated)	9	87*	41	32	9	·
N#Cc1ccc2nc(-c3ccc(CN4CCC(n5nnc6ccccc65)CC4)cc3)c(-c3ccccc3)nc2c1	·	·	·	·	4	·
N#CC(C#N)=Cc1ccc(O)c(O)c1	-11	-8	5	5	-30	-10
COc1ccc2[nH]c(C)c(CCNCc3cc(OC)c(OC)c(OC)c3)c2c1	12	44	8	4	2	11
c1ccc(CCCN2CCN(CCOC(c3ccccc3)c3ccccc3)CC2)cc1	-11	-5	-41	-62	-4	9
COC(=O)[C@]12OC[C@]34C([C@@H](O)[C@@H]1O)[C@]1(C)CC(=O)C(O)=C(C)[C@@H]1C[C@H]3OC(=O)[C@H](O)[C@@H]24 (some centres not stated)	99*	-8	69*	81*	61*	33
CC1OC(OC2C=C3CCC4C(CCC5(C)C(c6ccc(=O)oc6)CCC45O)C3(C)CC2)C(O)C(OC2OC(CO)C(O)C(O)C2O)C1O (configuration not stated)	97*	-4	88*	91*	70*	0
C=C1C(O)[C@@H]2O[C@]3(CC[C@H](/C=C/C(C)[C@@H]4CC(C)=CC5(O[C@H](C[C@@](C)(O)C(=O)O)CCC5O)O4)O3)CC[C@H]2O[C@@H]1C(O)CC(C)[C@H]1OC2(CCCCO2)CCC1C (some centres not stated)	·	·	·	·	·	93*
COC(=O)C1=C(c2ccc(F)cc2OCc2ccccc2)C[C@@H]2CC[C@H]1N2C(=O)NCc1ccc(C(F)(F)F)cc1	17	93*	8	14	13	7
COC(=O)[C@@]1(O)c2c(oc3cccc(O)c3c2=O)C=C[C@H]1O	·	·	·	·	-21	·
CCCCCCCCCCCCCCCC[N+](C)(C)C	17	94*	12	5	2	62*
O=c1[nH]c2cc(Cl)ccc2n1C1CCN(Cc2ccc(-c3nc4ccccc4nc3-c3ccccc3)cc2)CC1	·	·	·	·	-4	·
O=C(NCCN1CCC2(CC1)C(=O)NCN2c1ccccc1)c1ccc(F)c(F)c1	·	·	·	·	-12	·
CC(C)(C)c1cc(C=C(C#N)C#N)cc(C(C)(C)C)c1O	76*	93*	81*	61	-3	88*
CC1=CC(O)C(O)C2(C)C1CC1OC(=O)C(O)C3C(C)C(O)C4(O)OCC13C42 (configuration not stated)	24	-15	-7	-1	·	17
COc1ccc2c(c1)/C(=C/c1cnc[nH]1)C(=O)N2	82*	-10	29	25	-4	-23
COc1ccc(-n2nnnc2C(c2cccc(OC)c2OC)N2CCC(n3c(=O)[nH]c4ccccc43)CC2)cc1 (configuration not stated)	18	18	26	39	22	·
Cc1cc(O)c2c(c1)C(=O)[C@@]13C(=C2O)C(=O)[C@H]2C(O)[C@@H]1[C@H]1C(O)[C@@H]3C(=O)C3=C(O)c4c(O)cc(C)cc4C(=O)[C@@]312 (some centres not stated)	·	·	·	·	-14	·
Fc1ccc(C(OCCN2CCN(CCCc3ccccc3)CC2)c2ccc(F)cc2)cc1	-11	87*	-1	-2	4	5
O=C(NC1CN2CCC1CC2)c1ccc(Cl)cc1 (configuration not stated)	·	·	·	·	7	·
